Bioassay records from PubChem BioAssay.
Shown are actives, neighbours in structure and some others; about 2.5% of the full set was active somewhere.
aDG glyco act = activators of alpha-DG glycosylation, primary screen, uHTS, Pro5-aDG cells, AlphaScreen; alpha-DG glycosylation AlphaScreen (IIH6); 0% Pro5, 100% B10-LARGE cell signal; activation, % at 10 µM; 360,000 tested, 0.22% active;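 active = activation of at least 8% versus controls, or a plate z-score of at least 8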;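 note: Pro5 are CHO cells carrying HIG-tagged alpha-DG that lacks glycosylation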
Dyrk1A ADPGlo = rat Dyrk1A kinase inhibitors, primary screen, biochemical, single point, plate reader; Dual specificity tyrosine-phosphorylation-regulated kinase 1A (Rattus norvegicus), Q63470; ADP-Glo luminescence, NFATc1 peptide; inhibition, % at 12.5 µM; 310,000 tested, 0.43% active; AID 504441, 2011; in the data active = inhibition above about 50%
HSF1 activator = HSF-1 activators, primary screen, NIH3T3-HGL cells, MG132 stress, luminescence, single point; NIH3T3-HGL HSF-1 luciferase reporter, 8 h; 100% = twice DMSO control signal; activation, % at 9 µM; 300,000 tested, 1.7% active; AID 504408, 2011;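 active = mean replicate activation of at least 50% with a set share of replicates each reaching 50%; inconclusive = only one of those two conditions met; inactive = mean below 50% and too few replicates reaching it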
NPR1 activator = GC-A stimulated cGMP production enhancers – HEK293 GC-A cells, cGMP TR-FRET, EC30 ANP, primary screen; Atrial natriuretic peptide receptor 1 (Homo sapiens), P16066; 370,000 tested, 0.14% active; activation, % at 10 µM; 0% at EC30 ANP, 100% saturating ANP; AID 1671463, 2021; in the data active = activation above about 40%
HSF1 inh = HSF1 inhibitors in luciferase reporter cells, primary screen, cell-based, NIH3T3, luminescence; NIH3T3-HGL HSE-luciferase, MG132-induced, luminescence 8 h; active compounds read low; activity change, negative = inhibition, % at 7.5 µM (by protocol); 300,000 tested, 0.77% active; AID 2098, 2009;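 active = more than half of replicate wells show activity change below -50%, luminescence cut by over half; inconclusive = some wells, but at most half, below -50%; inactive = no replicate well below -50%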;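 note: luciferase reports HSF-1 transcriptional activity via heat shock element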
GC-B act = human GC-B receptor activators, primary screen, HEK293 GC-B cells, cGMP TR-FRET, EC30 CNP; Atrial natriuretic peptide receptor 2 (Homo sapiens), P20594; activation, % at 10 µM; 370,000 tested, 0.11% active; AID 1920062, 2024; 0% at EC30 CNP, 100% saturating CNP;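 active = activation at 10 µM reaching about 35% in either raw or pattern-adjusted values, limit read from the data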
Of the large screens only hits and unclear results are named; the others gave an inactive call.

COC(=O)C(C)Oc1ccc(-c2nccc(-c3cccs3)n2)cc1 (stereo unspecified)	none
CCc1ccccc1NC(=O)COc1cccc2ccc(C)nc12	HSF1 inh -77
COC(=O)c1ccc(-c2nn(C)c(=O)c3ccccc23)cc1	none
COc1ccc(N(CC(=O)NCCC2=CCCCC2)S(=O)(=O)c2ccccc2)cc1	HSF1 activator 97
CC(=O)N1N=C(c2ccco2)CC1c1ccc(Cl)o1 (stereo unspecified)	none
COc1ccc(C2=NOC(C(=O)Nc3c(C)n(C)n(-c4ccccc4)c3=O)C2)cc1 (stereo unspecified)	none
COc1ccc(CCNC(=O)Nc2cccc([N+](=O)[O-])c2)cc1	none
CCOC(=O)/C(=C\c1cccc(O)c1)c1nc2sc(C)c(C)c2c(=O)[nH]1	HSF1 activator 161
Cc1ccc(CC(=O)c2ccc(Cl)cc2)cc1	none
CC(=O)C1=C(C)Nc2ncnn2C1c1ccc(F)cc1 (stereo unspecified)	none
C=C(C)C1CC=C(C)/C(=N/NC(=O)c2cccs2)C1 (stereo unspecified)	HSF1 activator 80
COc1cccc(CN2CCc3[nH]c(=S)[nH]c(=O)c3C2)c1	none
CC1(C)CC(=O)C(C2C3=C(CC(C)(C)CC3=O)OC3=C2C(=O)CC(C)(C)C3)=C(O)C1	HSF1 activator 67 (no result: Dyrk1A ADPGlo)
Oc1ccc2ccccc2c1N=Nc1ccccn1	none
CCOC(=O)C(=CNc1ccc(C#N)cc1)C(=O)OCC	HSF1 activator 60
C/C(=C\c1ccc(N)cc1)c1nc2ccccc2[nH]1	none
CNc1ncnc2c1ncn2[C@H]1CN(Cc2ccc(OC)cc2)C[C@@H](CO)O1	none (no result: Dyrk1A ADPGlo, HSF1 activator, HSF1 inh)
NC(=O)c1cccc(-c2coc3c(C(=O)NCc4ccccc4)cccc23)c1	GC-B act 37 (no result: Dyrk1A ADPGlo, HSF1 activator, HSF1 inh)
Cc1cc(/C=C2/C(=O)NN(c3ccccc3)C2=O)c(C)n1-c1ccc(O)cc1	HSF1 inh -69
Nc1nc(Nc2cccc3ccccc23)nc(C2CCCC2=O)n1 (stereo unspecified)	HSF1 activator 53 (no result: aDG glyco act, Dyrk1A ADPGlo)
NC(=O)C1CC(=O)N(c2ccc(OCC(=O)N3CCCC3)cc2)C1 (stereo unspecified)	none (no result: HSF1 activator, HSF1 inh)
O=C(O)c1cccc(CSc2nnc(Cc3ccccc3)o2)c1	none
CCOC(=O)C1=C(C)Nc2ncnn2C1/C=C/c1ccccc1 (stereo unspecified)	none
O=C(NC(=S)N1CCN(c2ccc([N+](=O)[O-])cc2Cl)CC1)c1ccco1	HSF1 activator 55
COc1ccc(NC(=O)c2cc(-c3ccccc3Cl)on2)cc1OC	none
CSc1ccc(/C=N/Nc2cccc(C(=O)O)c2)cc1	none (no result: Dyrk1A ADPGlo, HSF1 activator, NPR1 activator, HSF1 inh, GC-B act)
CCCc1ccc2oc(C(=O)NCCN3CCCC(O)C3)c(C)c2c1 (stereo unspecified)	HSF1 activator 62
CC(=O)Nc1ccc(NC(=O)Nc2ccc3c(c2)N(C)C(=O)CS3)cc1	none
O=C(CC1SC(=Nc2cccc3ccccc23)N(Cc2ccccn2)C1=O)Nc1ccccc1Br (stereo unspecified)	none
CCCc1ccc(NC(=O)C2CCCN(c3cnccn3)C2)cc1 (stereo unspecified)	HSF1 activator 61 (no result: Dyrk1A ADPGlo)
CN1CCN(c2ccc(NC(=O)c3ccc(-c4ccc(Cl)cc4)o3)cc2)CC1	aDG glyco act 5.5
O=C(c1ccc(Br)cc1)C(CN1CCOCC1)c1ccccc1 (stereo unspecified)	none
Cc1cccc(C)c1C(O)c1ncc(-c2ccccc2C(F)(F)F)[nH]1 (stereo unspecified)	none (no result: Dyrk1A ADPGlo, HSF1 activator, HSF1 inh)
c1ccc(-c2noc(-c3ccc4ccccc4c3)n2)nc1	HSF1 inh -78 (no result: NPR1 activator, GC-B act)
COC(=O)c1ccc2nc(Nc3nc4c(F)cc(F)cc4s3)sc2c1	HSF1 inh -87.8
Cc1ccc(N(Cc2cc3ccc(C)cc3[nH]c2=O)C(=O)c2cccs2)cc1	HSF1 inh -85 (no result: aDG glyco act, Dyrk1A ADPGlo, NPR1 activator, GC-B act)
O=C(O)c1cccc(N/N=C/c2ccc(OC(F)(F)F)cc2)c1	HSF1 inh -56
O=C(C1CCCCC1)N1C[C@@H](n2cc(C3CC3)nn2)[C@H](O)C[C@@H]1c1ccc(Cl)cc1	none (no result: Dyrk1A ADPGlo, HSF1 activator, HSF1 inh)
CCOc1ccc(S(=O)(=O)NCCC(=O)OC(C)C(=O)N2CCc3ccccc32)cc1 (stereo unspecified)	HSF1 activator 56
COc1ccc(C/C(C)=N/NC(=S)Nc2ccc(C(C)C)cc2)cc1	none
COc1cc(OC)c(N(C)S(=O)(=O)c2cccc(C(=O)Nc3nnc(C4CC4)s3)c2)cc1Cl	HSF1 activator 131
